Measurements taken from PubChem BioAssay (NCATS).
Inconclusive results are not listed. Activity calls are given as the source filed them. Unless noted, calls follow the shape of the dose curve; as a rule, active = well fitted curve in the direction sought with a large enough effect; inconclusive = small, poorly fitted or top-dose-only effect, or another doubt; inactive = no such curve, though single readings can be large; an effect the other way counts as inactive or inconclusive.

Legend:
[1] = P-glycoprotein substrates identified in KB-3-1 adenocarcinoma cell line, qHTS therapeutic library screen (AID 1346986); also: % is scaled to controls: 0 for no effect and ±100 for the full control effect; nearly all actives have a fitted effect of over 60% in size
Procedure, shortened: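 Viability by CellTiter-Glo after 72 h compound exposure at 37 degree C, 5% CO2. Cytotoxic call: curve class -1.1 to -2.4, maximum response >50%, AC50 < 10 uM, compared across KB-3-1 and P-gp-overexpressing KB-8-5-11.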

[2] = qHTS to identify inhibitors of the type 1 interferon - major histocompatibility complex class I in skeletal muscle: primary screen against the NCATS Mechanism Interrogation Plate v5.0 (MIPE) Libary (AID 1347411); also: potency is read from the fitted curve at half-maximal effect; nearly all actives have a fitted effect of over 65% in size
Procedure, shortened: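 HLA-B HiBit myoblasts, dexamethasone-free medium + 4 ng/ml IFN-b, 24 h compound, 11-pt 1:3 from 46 uM final. Readout: Nano-Glo HiBiT lytic luminescence after 10 min lysis, RT.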

[3] = Primary qHTS for inhibitors of nuclear receptor binding SET domain protein 2 (NSD2) in an isogenic RCH-ACV NSD2 p.E1099K mutant (9B) (AID 1645876); also: potency is read from the fitted curve at half-maximal effect; nearly all actives have a fitted effect of over 70% in size
[4] = Primary qHTS for inhibitors of nuclear receptor binding SET domain protein 2 (NSD2) in an RCH-ACV wild type WT cells (2C) (AID 1645877); also: potency is read from the fitted curve at half-maximal effect; nearly all actives have a fitted effect of over 70% in size
[5] = biological target: Glutathione peroxidase 1 (Homo sapiens) (UniProt P07203); experiment: Primary qHTS Assay for Inhibitors of Recombinant Selenoprotein Glutathione Peroxidase 1 (GPX1) (AID 1845191); also: nearly all actives have a fitted effect of over 65% in size
Glutathione peroxidase 1 (Homo sapiens), sequence (P07203 whole entry, looked up): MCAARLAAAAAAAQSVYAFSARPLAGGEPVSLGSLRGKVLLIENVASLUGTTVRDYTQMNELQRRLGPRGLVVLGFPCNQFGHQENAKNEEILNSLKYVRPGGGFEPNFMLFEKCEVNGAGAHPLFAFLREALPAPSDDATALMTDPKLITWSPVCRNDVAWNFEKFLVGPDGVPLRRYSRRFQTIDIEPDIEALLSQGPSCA
Procedure, shortened: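 GR-coupled readout: NADPH consumption tracked by fluorescence, ex 340/em 450 nm, at t=0 and after 15 min at RT. Final mix 10 nM GPX1, 1 mM GSH, 0.5 mM CHP, 0.5 mM NADPH, 100 nM GR, 0.01% BSA, following 30 min enzyme–compound preincubation.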

[6] = qHTS drug screen for cell cycle checkpoint inhibitors in PARPi-resistant BRCA-mutant ovarian cancer cell lines. (AID 1963452; calls by dose curve); conditions: PEO1/OlaR viability, CellTiter-Glo luminescence, 96 h, stronger effect = lower value
Procedure, shortened: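 PEO1, PEO4 and PEO1/OlaR ovarian cancer cells, 600 per well, exposed 96 h at 37C to a dilution series. Viability read by CellTiter-Glo luminescence, normalized to DMSO and empty wells; activity summarized as Z-AUC.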

[7] = qHTS assay to identify inhibitors of the type 1 interferon - major histocompatibility complex class I in skeletal muscle: Counter screen cell viability and HiBit confirmation (AID 1347412); conditions: iHSKM muscle cells + IFN-b, HiBiT or CellTiter-Glo, 24 h; HiBiT; also: potency is read from the fitted curve at half-maximal effect; nearly all actives have a fitted effect of over 60% in size
Procedure, shortened: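 Human myoblast knock-in line, 4.0 ng/ml IFN-beta stimulation, 24 h compound treatment. Endpoints: HiBiT lytic luminescence (HLA-B level) and CellTiter Glo (ATP). Dosing 12 concentrations, 3-fold steps, 46 uM highest final.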

In the case of `Cc1ccc(Nc2ncc3c(n2)N(C)C(=O)N(c2cc(NC(=O)c4cccc(C(F)(F)F)c4)ccc2C)C3)cn1`, the Potency [1] was “inactive”, the Potency [2] was 65.8 nM (active) and the Potency [3] was 33.2 nM (active). The Potency [4] was 59 nM (active), the Potency [5] was “inactive” and the Z-AUC [6] was -1.89 (inactive). The Z-AUC ([6]; measured here: PEO1 parental Z-AUC) was -2.2, the Z-AUC ([6]; measured here: PEO4 Z-AUC) was -1.4 and the Potency [7] was 394 nM (active).
